This passage reports composite z-score, composite Z-score and z-score results from PubChem BioAssay.

Activity calls are given as the source filed them.

One assay concerns the target Albumin (Bos taurus) (UniProt P02769). The assay is described as follows: bovine serum albumin binders on microarray, profiling panel, artefact control for SMM control protein annotation, biochemical, small-molecule microarray, Alexa647 label, 635/667 nm fluorescence (AID 1118).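 Further: score merges 667 nm emission intensity and signal-to-noise per printed compound spot.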 The following applies: BSA-A647 binding, fluorescence 635 nm, higher = more signal.
Assay [1] can be described thus: small-molecule microarray binders of probe aXIP, primary screen, biochemical, NeuroSMM set, 635/667 nm fluorescence (AID 1119).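 Further: probe is the protein aXip251-270 applied at 1 µg/mL to compound-printed slides; binding of probe to printed compounds measured as 667 nm fluorescence plus signal to noise.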 The settings on record: higher = more signal, called active from +8 up or from −8 down.
The nature of assay [2]: small-molecule binders of probe aNOTCH3, primary screen, biochemical, small-molecule microarray, 635/667 nm fluorescence (AID 1120).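 Further: probe is a biotin-tagged antibody raised against NOTCH3 rather than NOTCH3 protein; score merges spot fluorescence near 667 nm with spot signal to noise.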 The following applies: higher = more signal.
Assay [3] in a line: small-molecule binders of probe aNOTCH2, primary screen, biochemical, small-molecule microarray, 635/667 nm fluorescence (AID 1121).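 Further: score merges feature fluorescence read at 667 nm with its signal to noise.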 The following applies: higher = more signal.
Assay [4] addresses Carbonic anhydrase 2 (Homo sapiens) (UniProt P00918). The assay is described as follows: CAII small-molecule binders, profiling panel, biochemical, small-molecule microarray, Alexa647-labelled CAII (AID 1122). The following applies: CAII-A647 binding fluorescence, higher = more signal.
A short description of assay [5]: COS7 lysate on small-molecule microarray, probe aHis, 635 nm (AID 1123).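 Further: z-score combines 667nm fluorescence intensity with signal-to-noise per printed compound spot.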 The settings on record: COS7 cell lysate, fluorescence, higher = more signal.
Assay [6] is described as follows: compound binding in COS7 lysate, probe aLAP1, primary screen, cell lysate, small-molecule microarray (AID 1124).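 Further: lysate comes from COS7 cells expressing LAP1 and is applied at 0.3 µg/mL; score merges spot fluorescence near 667 nm with signal-to-noise over triplicate slides.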 The following applies: probe aLAP1, fluorescence, higher = more signal.
A further assay deals with Sam68 (KHDRBS1). The assay is described as follows: Sam68 small-molecule binders, primary screen, biochemical, small-molecule microarray, 635 nm fluorescence (AID 1125).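 Further: score merges 667 nm channel intensity with signal to noise over triplicate slides.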 The settings on record: small-molecule microarray binding, higher = more signal.
In assay [7] the test system is Chordin-like protein 2 (CHRDL2). The assay is described as follows: CHRDL2 small-molecule binders, primary screen, biochemical, small-molecule microarray, 635 nm fluorescence (AID 1126).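 Further: printed compound slides probed with Chrdl2 protein at 4 µg/mL for 1 h at 4 C; score merges 667 nm emission intensity with signal to noise over three replicate slides.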 The settings on record: small-molecule microarray binding, fluorescence 635 nm; higher = more signal.
In assay [8] the target is Concanavalin-A (Canavalia ensiformis) (UniProt P02866). The assay is described as follows: ConA small-molecule binders, primary screen, artefact control for SMM control protein annotation, biochemical, small-molecule microarray, Alexa647 label, 635 nm (AID 1127).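 Further: z combines 667 nm emission intensity with signal-to-noise across three replicate slides.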 The settings on record: ConA-A647 binding fluorescence, higher = more signal.
Assay [9] is described as follows: anti-His antibody binders, primary screen, artefact control for SMM control protein annotation, biochemical, small-molecule microarray, 635 nm fluorescence (AID 1128).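 Further: score merges feature fluorescence with signal-to-noise for each printed compound spot.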 The following applies: anti-His Alexa647 antibody binding, higher = more signal.
Assay [10] concerns Human papillomavirus type 1a E7 protein (residues 1-88). The assay is described as follows: HPV1a E7 small-molecule binders, primary screen, biochemical, small-molecule microarray, residues 1-88, 635 nm (AID 1129). The settings on record: small-molecule microarray binding, fluorescence 635 nm; higher = more signal.
The target in assay [11] is Focal adhesion kinase 1 (Homo sapiens) (UniProt Q05397). The assay is described as follows: small-molecule microarray binders of FAK, primary screen, biochemical, 635/667 nm fluorescence, BSA, DTT (AID 1130).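 Further: composite of spot emission at 667 nm and signal to noise over triplicate slides.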 The settings on record: PTK2 binding, 635 nm fluorescence, higher = more signal.
The subject of assay [12] is Fibrinogen (Alexa647-labelled). The assay is described as follows: fibrinogen binders on compound microarrays, profiling panel, artefact control for SMM control-protein annotation, biochemical, small-molecule microarray, 635/667 nm fluorescence (AID 1131).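 Further: z-score merges 667 nm fluorescence with per-spot signal-to-noise over triplicate slides.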 The following applies: fibrinogen-A647 binding fluorescence, higher = more signal.
In assay [13] the target is Follistatin (Homo sapiens) (UniProt P19883). The assay is described as follows: follistatin binders on small-molecule microarrays, primary screen, biochemical, small-molecule microarray, 635/667 nm fluorescence (AID 1132). The settings on record: FST binding, 635 nm fluorescence, higher = more signal.
The target of assay [14] is Fibroblast growth factor 2 (Homo sapiens) (UniProt P09038). The assay is described as follows: FGF2 binders on small-molecule microarrays, primary screen, biochemical, small-molecule microarray, 635/667 nm fluorescence (AID 1133). The settings on record: small-molecule microarray binding, FGF2, fluorescence 635/667; higher = more signal.
The nature of assay [15]: mitochondrial membrane potential change in A549 cells, profiling panel, cell-based, JC-1 fluorescence, basal, 24 h, 100 nL (AID 1138).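 Further: A549 lung adenocarcinoma cells under basal conditions with no added stimulus; test concentration not given here.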 The following applies: higher = more signal.
The subject of the next assay is Lefty1. The assay is described as follows: Lefty1 binders on small-molecule microarrays, primary screen, biochemical, small-molecule microarray, 635/667 nm fluorescence (AID 1139). The following applies: small-molecule microarray binding, fluorescence 635/667; higher = more signal.
For assay [16], the system named is wheat germ agglutinin (Triticum aestivum), Alexa647-labelled. The assay is described as follows: wheat germ agglutinin binders on compound microarrays, profiling panel, artefact control for SMM control-protein annotation, biochemical, small-molecule microarray, 635/667 nm fluorescence (AID 1140).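 Further: score merges 667 nm feature emission with signal to noise over triplicate slides.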 The settings on record: WGA-A647 binding, 635 nm fluorescence, higher = more signal.

The target of assay [17] is Luciferin 4-monooxygenase (Photinus pyralis) (UniProt P08659). The assay is described as follows: firefly luciferase enzyme inhibitors, primary screen, biochemical, luminescence, purified enzyme, 2006 set (AID 1141).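 Further: cell-free assay with purified firefly luciferase at 100 ng per well in PBS; test concentration not given here.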 The settings on record: SteadyGlo luminescence, 30 min, higher = more signal, called active from +8 up or from −8 down.
Chain of Luciferin 4-monooxygenase (Photinus pyralis) (P08659 whole entry, looked up): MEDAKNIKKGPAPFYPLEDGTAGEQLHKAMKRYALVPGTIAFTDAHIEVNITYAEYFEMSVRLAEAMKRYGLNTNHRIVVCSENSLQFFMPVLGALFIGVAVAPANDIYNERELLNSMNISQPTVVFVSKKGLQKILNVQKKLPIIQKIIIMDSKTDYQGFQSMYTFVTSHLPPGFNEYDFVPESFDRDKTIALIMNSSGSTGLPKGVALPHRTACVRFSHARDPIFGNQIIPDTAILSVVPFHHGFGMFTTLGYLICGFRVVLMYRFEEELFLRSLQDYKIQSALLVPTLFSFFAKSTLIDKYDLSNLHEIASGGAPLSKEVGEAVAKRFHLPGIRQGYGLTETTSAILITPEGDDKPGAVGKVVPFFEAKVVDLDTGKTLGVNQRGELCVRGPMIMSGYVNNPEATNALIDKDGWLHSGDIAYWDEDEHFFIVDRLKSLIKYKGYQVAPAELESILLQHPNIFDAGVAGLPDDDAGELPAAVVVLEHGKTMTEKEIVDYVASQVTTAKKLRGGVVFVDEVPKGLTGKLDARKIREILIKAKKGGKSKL

Chain of Follistatin (Homo sapiens) (P19883 whole entry, looked up): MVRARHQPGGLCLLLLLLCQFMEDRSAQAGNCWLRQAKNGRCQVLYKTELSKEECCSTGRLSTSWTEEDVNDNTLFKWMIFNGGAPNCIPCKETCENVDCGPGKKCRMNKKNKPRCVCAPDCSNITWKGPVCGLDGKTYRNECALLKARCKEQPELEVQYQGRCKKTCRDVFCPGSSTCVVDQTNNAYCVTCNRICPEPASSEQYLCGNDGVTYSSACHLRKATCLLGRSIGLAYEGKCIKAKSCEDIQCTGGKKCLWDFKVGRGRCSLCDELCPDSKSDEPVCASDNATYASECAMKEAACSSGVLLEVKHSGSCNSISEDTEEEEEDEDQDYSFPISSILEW
Chain of Focal adhesion kinase 1 (Homo sapiens) (Q05397 whole entry, looked up): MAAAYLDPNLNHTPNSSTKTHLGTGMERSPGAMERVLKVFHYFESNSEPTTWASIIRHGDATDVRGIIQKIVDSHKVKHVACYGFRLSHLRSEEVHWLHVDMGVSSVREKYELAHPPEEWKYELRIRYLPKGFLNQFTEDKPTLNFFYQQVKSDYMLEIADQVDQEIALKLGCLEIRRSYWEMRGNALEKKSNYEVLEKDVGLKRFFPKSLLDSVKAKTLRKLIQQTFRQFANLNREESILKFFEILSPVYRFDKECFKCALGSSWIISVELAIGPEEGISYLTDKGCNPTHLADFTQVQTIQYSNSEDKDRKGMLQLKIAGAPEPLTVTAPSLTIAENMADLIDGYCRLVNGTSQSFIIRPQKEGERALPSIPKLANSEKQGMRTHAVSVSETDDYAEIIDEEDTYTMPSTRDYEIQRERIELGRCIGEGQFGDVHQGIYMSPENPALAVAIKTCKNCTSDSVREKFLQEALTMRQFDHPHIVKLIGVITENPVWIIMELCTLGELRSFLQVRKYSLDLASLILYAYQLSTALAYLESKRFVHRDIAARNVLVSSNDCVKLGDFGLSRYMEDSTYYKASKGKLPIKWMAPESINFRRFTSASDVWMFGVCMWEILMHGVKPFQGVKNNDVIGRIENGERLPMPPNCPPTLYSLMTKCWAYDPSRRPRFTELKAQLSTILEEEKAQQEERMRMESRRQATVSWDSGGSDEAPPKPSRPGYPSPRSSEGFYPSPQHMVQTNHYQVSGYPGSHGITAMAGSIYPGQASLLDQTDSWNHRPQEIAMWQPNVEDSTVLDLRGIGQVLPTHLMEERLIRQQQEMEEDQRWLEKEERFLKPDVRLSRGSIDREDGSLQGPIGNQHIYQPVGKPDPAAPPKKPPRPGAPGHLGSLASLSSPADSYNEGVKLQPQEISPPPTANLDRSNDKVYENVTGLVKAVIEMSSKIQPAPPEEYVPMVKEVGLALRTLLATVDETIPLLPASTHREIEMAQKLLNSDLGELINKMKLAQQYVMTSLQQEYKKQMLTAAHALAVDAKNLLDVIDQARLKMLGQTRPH
Chain of Fibroblast growth factor 2 (Homo sapiens) (P09038 whole entry, looked up): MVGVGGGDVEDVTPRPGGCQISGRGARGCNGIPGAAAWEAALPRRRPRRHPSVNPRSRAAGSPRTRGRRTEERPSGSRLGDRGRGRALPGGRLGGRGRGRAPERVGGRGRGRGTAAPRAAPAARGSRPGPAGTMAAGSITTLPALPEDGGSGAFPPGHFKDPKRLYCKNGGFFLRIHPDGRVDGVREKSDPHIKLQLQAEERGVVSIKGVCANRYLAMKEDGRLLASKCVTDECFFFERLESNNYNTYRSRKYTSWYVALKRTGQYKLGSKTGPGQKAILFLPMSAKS
Chain of Concanavalin-A (Canavalia ensiformis) (P02866 whole entry, looked up): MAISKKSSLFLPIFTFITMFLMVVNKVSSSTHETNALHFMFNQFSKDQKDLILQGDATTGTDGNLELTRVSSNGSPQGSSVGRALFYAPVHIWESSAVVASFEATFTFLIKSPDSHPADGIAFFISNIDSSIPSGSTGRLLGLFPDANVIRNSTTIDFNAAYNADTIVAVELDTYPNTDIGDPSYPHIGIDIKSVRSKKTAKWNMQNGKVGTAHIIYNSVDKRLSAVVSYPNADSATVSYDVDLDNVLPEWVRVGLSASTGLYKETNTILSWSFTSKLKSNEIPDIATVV
Chain of Albumin (Bos taurus) (P02769 whole entry, looked up): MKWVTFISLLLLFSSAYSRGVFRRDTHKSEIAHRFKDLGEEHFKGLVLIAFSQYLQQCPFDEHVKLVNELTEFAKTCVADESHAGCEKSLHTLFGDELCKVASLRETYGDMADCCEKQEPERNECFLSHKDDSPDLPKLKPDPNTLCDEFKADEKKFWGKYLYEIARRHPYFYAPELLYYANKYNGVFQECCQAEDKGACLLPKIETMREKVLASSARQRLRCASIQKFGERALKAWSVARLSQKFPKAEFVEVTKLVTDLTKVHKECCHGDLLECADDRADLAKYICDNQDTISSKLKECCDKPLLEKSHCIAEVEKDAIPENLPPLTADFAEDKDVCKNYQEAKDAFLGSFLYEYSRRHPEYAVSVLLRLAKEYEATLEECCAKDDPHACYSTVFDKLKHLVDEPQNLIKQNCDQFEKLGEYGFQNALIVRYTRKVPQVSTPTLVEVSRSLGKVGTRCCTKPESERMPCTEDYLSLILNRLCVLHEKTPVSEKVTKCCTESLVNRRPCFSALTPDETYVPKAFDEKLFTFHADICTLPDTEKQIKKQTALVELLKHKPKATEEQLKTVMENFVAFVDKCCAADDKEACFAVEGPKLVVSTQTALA

With `COC(=O)[C@@]1(Cc2ccc(OC)cc2)[C@H]2c3cc(C(=O)N4CCCC4)n(CCc4c[nH]c5ccc(O)cc45)c3C[C@H]2CN1C(=O)c1ccccc1`, the composite z-score with Albumin (Bos taurus) worked out at 0.863; in [2], 0.298; in [3] it was 0.0409; in [4], 0.774; in assay [5], 2.05; in [6] it was 0.441. The composite z-score was 1.34 in the assay on Sam68 (KHDRBS1); -0.135 in assay [7]; 0.992 in assay [8]; 0.256 in assay [9]; 1.23 in assay [10]; 0.594 in assay [11]. Further, the composite z-score in assay [12] came to 0.948; in assay [13], 1.16; in assay [14] it was 0.0628; in the assay with Lefty1, 0.111; in [16] it was 0.92. Besides, the composite Z-score in assay [1] was 0.714 (inactive). The figures for the z-score in assay [15] and in assay [17] were 0.623 and -1.31 (inactive), respectively.
As to `[N-]=[N+]=Nc1ccccc1[C@@H]1OC(c2ccc(OCCCO)cc2)=N[C@]1(Cc1ccccc1)C(=O)N1CCCCC1`, the composite z-score with Albumin (Bos taurus) was 0.712; in assay [2], 0.22; in assay [3] it was -0.108; in [4] it was 0.415; in [5], 1.94; in assay [6] it was 1.36. Besides, the composite z-score with Sam68 (KHDRBS1) was 1.29; in assay [7], -0.365; in [8], 0.948; in assay [9], 0.782; in assay [10], 1.24; in assay [11] it was 0.218. For the same compound, the composite z-score is 1.02 in assay [12]; 1.21 in assay [13]; 0.768 in [14]; 0.816 in the assay on Lefty1; 1.03 in assay [16]. Also, in assay [1], the composite Z-score was 0.254 (inactive). For the same compound, the z-score is -1.07 in [15] and -5.31 (inactive) in [17].
`CC(C)C(CO)N1C(=O)[C@@H]2C3C(=O)OCCC/C=C\[C@H]3OC23C=CCN(c2ccc4ccccc4c2)C(=O)[C@@H]13` (stereo not given in full): the composite z-score with Albumin (Bos taurus) is 0.974; in assay [2] it was -0.0716; in assay [3] it was -0.156; in [4], 0.941; in assay [5], -0.201; in assay [6], -0.18. The composite z-score in the assay on Sam68 (KHDRBS1) is -1.02; in assay [7] it was -1.28; in assay [8], -0.612; in assay [9], -0.236; in assay [10], -0.696; in assay [11], 0.374. Moreover, the composite z-score in assay [12] is -1.62; in assay [13] it was -0.0619; in assay [14], -1.02; in the assay on Lefty1, 0.0124; in assay [16], 0.562. For the same compound, the composite Z-score in assay [1] was 0.503 (inactive). Further, the z-score is 0.723 in assay [15] and -0.526 (inactive) in [17].
With `C=CCNC(=O)[C@@H]1[C@H]2C(=O)O[C@H](c3ccccc3)[C@H](c3ccccc3)N2[C@H](c2ccc(OCCO)cc2)[C@@]12C(=O)N(C(=O)OCCOC)c1ccc(C#Cc3ccc(OC)cc3)cc12`, the composite z-score with Albumin (Bos taurus) is 0.645; in assay [2], 0.182; in assay [3], -0.151; in [4] it was 0.402; in assay [5], 1.39; in assay [6], 0.78. Further, the composite z-score in the assay on Sam68 (KHDRBS1) came out at 1.3; in assay [7] it was 0.151; in assay [8], 1.14; in [9], 0.81; in assay [10], 1.16; in assay [11] it was 0.066. Moreover, the composite z-score in assay [12] amounted to 0.785; in assay [13] it was 1.27; in assay [14], 0.93; in the assay with Lefty1 it was 0.901; in [16], 0.939. The composite Z-score in assay [1] was -0.116 (inactive). Also, the z-score in assay [15] is -1.41; in assay [17] it was -0.728 (inactive).
Consider `CC(C)=C1C(=O)C(c2ccccc2)=C2CN3C(=O)N(CCc4ccccc4)C(=O)[C@]3(Cc3ccc(C(F)(F)F)cc3)[C@H]21`, for which the composite z-score with Albumin (Bos taurus) turned out to be 0.682; in [2] it was 0.34; in assay [3] it was 0.134; in [4] it was 0.368; in assay [5], 1.95; in [6], 0.224. Besides, the composite z-score is -0.439 in the assay on Sam68 (KHDRBS1); -2.09 in [7]; -0.47 in assay [8]; -0.0822 in assay [9]; 0.566 in assay [10]; 1.01 in assay [11]. The composite z-score in [12] is -0.0056; in [13], 0.0359; in assay [14], -1.29; in the assay with Lefty1 it was -1.16; in assay [16] it was 0.8. For the same compound, the composite Z-score in [1] was -0.355 (inactive). Further, the z-score is 1.57 in [15] and 0.359 (inactive) in assay [17].
